The panel holds about 83,000 compounds, 20% with a hit somewhere; the sample as a whole holds those more often.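 How to read the values: 0–100, growth inhibition (40 = 60% inhibited); 0, no net growth; -100 to 0, cell death (-40 = 40% of starting cells died; -100 = all dead).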 Activity calls are given as the source filed them. How the source made its calls: active means growth percent below 10; inactive means the rest.
Key:
Test in all cases: NCI-60 one-dose screen, 48 h (100 = growth as untreated, 0 = no growth, -100 = all killed)
Conditions in all cases: 10 µM unless noted
T-47D breast = system: T-47D breast
BT-549 breast = system: BT-549 breast
MDA-MB-435 melanoma = system: MDA-MB-435 melanoma
SW-620 colon = system: SW-620 colon
MCF7 breast = system: MCF7 breast
HCT-116 colon = system: HCT-116 colon
HCC-2998 colon = system: HCC-2998 colon
KM12 colon = system: KM12 colon

Measured: growth

Cc1ccc(-c2nnc3sc(C4=Cc5ccccc5OC=C4)nn23)cc1
inactive: T-47D breast 91.6% | BT-549 breast 95.7% | MDA-MB-435 melanoma 93.7% | SW-620 colon 99.9% | MCF7 breast 88.9% | HCT-116 colon 104% | HCC-2998 colon 101% | KM12 colon 106%

CCC(CC)N1C(=O)/C(=c2\sc3n(c2=O)C2C(NN=3)N(CC)C(=O)N2CC)c2ccccc21 (stereo not drawn)
inactive: T-47D breast 66.5% | BT-549 breast 78.6% | SW-620 colon 27.2% | MCF7 breast 15% | HCT-116 colon 15.1% | HCC-2998 colon 21.7% | KM12 colon 14.2%
active: MDA-MB-435 melanoma -8.32%

COc1ccc(-c2nc3cc(Cl)c(Cl)cc3n2CC(=O)N=Nc2c(O)[nH]c3ccc(Br)cc23)cc1
active: T-47D breast -52.7% | BT-549 breast 3.05% | MDA-MB-435 melanoma -59.1% | SW-620 colon -54.6% | MCF7 breast -11.6% | HCT-116 colon -31.5% | HCC-2998 colon -25.9% | KM12 colon 5.77%

O=C(Cn1cc(CN2C(=O)c3ccc([N+](=O)[O-])cc3C2=O)nn1)Nc1ccc(F)cc1Cl
inactive: T-47D breast 95.4% | BT-549 breast 92.4% | MDA-MB-435 melanoma 101% | SW-620 colon 99.6% | MCF7 breast 93.3% | HCT-116 colon 102% | HCC-2998 colon 100% | KM12 colon 105%

Fc1ccc(-c2cc3nc(C(Cl)Cl)nc(-c4cccs4)n3n2)cc1
active: SW-620 colon 2.69% | MCF7 breast 3.99% | HCT-116 colon -2.24% | HCC-2998 colon -61.5% | KM12 colon -30.5%
inactive: T-47D breast 25.2% | BT-549 breast 92% | MDA-MB-435 melanoma 14.3%

Cc1nn(-c2ccc(Cl)cc2)c(C)c1N=Nc1ccc2oc(=O)ccc2c1
inactive: T-47D breast 45.9% | BT-549 breast 101% | MDA-MB-435 melanoma 85.4% | SW-620 colon 94% | MCF7 breast 78.7% | HCT-116 colon 66.5% | HCC-2998 colon 105% | KM12 colon 90.3%

CC(=O)C1=NN(c2ccc(Cl)cc2)C(=O)CN1C
inactive: T-47D breast 96.6% | BT-549 breast 96.6% | MDA-MB-435 melanoma 103% | SW-620 colon 106% | MCF7 breast 96.1% | HCT-116 colon 99.8% | HCC-2998 colon 104% | KM12 colon 102%

CC(c1ccccc1)N1C(=O)/C(=C/c2csc(C#N)n2)SC1=S (stereo not drawn)
inactive: T-47D breast 69.2% | BT-549 breast 90.5% | MDA-MB-435 melanoma 94.4% | SW-620 colon 74.1% | MCF7 breast 36.6% | HCT-116 colon 67.6% | HCC-2998 colon 107% | KM12 colon 103%

COc1ccc(S(=O)(=O)NCCCNc2nccc(-n3cnc4ccccc43)n2)cc1
inactive: T-47D breast 66.3% | BT-549 breast 92.9% | MDA-MB-435 melanoma 98.7% | SW-620 colon 104% | MCF7 breast 85.1% | HCT-116 colon 89.9% | HCC-2998 colon 111% | KM12 colon 84.1%

Cc1cc2nc(C(Cl)Cl)nc(-c3ccco3)n2n1
inactive: T-47D breast 79.2% | BT-549 breast 93.3% | MDA-MB-435 melanoma 89.4% | SW-620 colon 54.1% | MCF7 breast 46% | HCT-116 colon 74% | HCC-2998 colon 58.7% | KM12 colon 25.4%

COc1ccc(NC(=O)[C@H](C)NC(=O)OC(C)(C)C)cc1C(=O)Nc1cccc(-c2cc(=O)c3c(OC)c(OC)c(OC)cc3o2)c1
active: T-47D breast -24.7% | BT-549 breast -85% | MDA-MB-435 melanoma 7.35% | SW-620 colon -25.6% | MCF7 breast -9.71% | HCT-116 colon -61.7% | HCC-2998 colon -60.8% | KM12 colon -36.4%

O=c1cc(-c2ccccc2)nc2sc(-c3c[nH]c4ccc(Br)cc34)nn12
inactive: T-47D breast 75.2% | BT-549 breast 108% | MDA-MB-435 melanoma 101% | SW-620 colon 105% | MCF7 breast 67.9% | HCT-116 colon 103% | HCC-2998 colon 109% | KM12 colon 103%

Cn1cc(-c2nn3cc(-c4cccnc4)nc3s2)c2cc(F)ccc21
inactive: T-47D breast 65% | BT-549 breast 92% | MDA-MB-435 melanoma 29.7% | SW-620 colon 80.3% | MCF7 breast 37.8% | HCT-116 colon 91% | HCC-2998 colon 96.6% | KM12 colon 76.4%

N#Cc1c(-c2cccs2)cc(-c2cnccn2)nc1SCC(=O)NNC(=S)Nc1ccc(F)cc1
inactive: T-47D breast 102% | BT-549 breast 118% | MDA-MB-435 melanoma 101% | SW-620 colon 105% | MCF7 breast 86.1% | HCT-116 colon 102% | HCC-2998 colon 109% | KM12 colon 101%

COC(=O)c1nc(-c2ccc(C)cc2)oc1S(=O)(=O)N1CCN(c2oc(-c3ccccc3)nc2C#N)CC1
inactive: T-47D breast 111% | BT-549 breast 99.7% | MDA-MB-435 melanoma 102% | SW-620 colon 99.5% | MCF7 breast 80.6% | HCT-116 colon 92.8% | HCC-2998 colon 113% | KM12 colon 101%

C/C(=C(/c1ccc(O)cc1)c1ccc(OCCN(C)C)cc1)c1ccc(Cl)cc1
inactive: T-47D breast 30.9% | BT-549 breast 73.7% | MDA-MB-435 melanoma 28.1% | MCF7 breast 15.7% | HCT-116 colon 25.6% | KM12 colon 44.8%
active: SW-620 colon -32.9% | HCC-2998 colon 7.02%

O=C(CCCCCCN1CC(=O)N2[C@@H](c3cccc(Br)c3)c3[nH]c4ccccc4c3C[C@H]2C1=O)NO
inactive: T-47D breast 17.2% | BT-549 breast 57.9% | MDA-MB-435 melanoma 14% | SW-620 colon 15% | MCF7 breast 21.4% | HCC-2998 colon 41.6% | KM12 colon 28.4%
active: HCT-116 colon 8.35%

COc1ccc(S(=O)(=O)n2cc(C=O)c3ccccc32)c(OC)c1
inactive: T-47D breast 65.6% | BT-549 breast 64.2% | MDA-MB-435 melanoma 29.6% | SW-620 colon 35.4% | MCF7 breast 25.5% | HCT-116 colon 15.4% | HCC-2998 colon 110% | KM12 colon 95.4%

CS(=O)(=O)c1nccc(-c2c(-c3ccc(F)c(OCCc4ccc(F)cc4)c3)nc3sccn23)n1
active: T-47D breast -75.5% | MCF7 breast -61% | HCC-2998 colon -91% | KM12 colon -42.9%
inactive: BT-549 breast 57.2% | MDA-MB-435 melanoma 87.2% | SW-620 colon 67.1% | HCT-116 colon 47.6%

COCCOc1ccc(-c2csc(NC(C)=O)n2)cc1NS(=O)(=O)c1cccc2c(N(C)C)cccc12
inactive: T-47D breast 67.7% | BT-549 breast 105% | MDA-MB-435 melanoma 105% | SW-620 colon 111% | MCF7 breast 85% | HCT-116 colon 88.2% | HCC-2998 colon 113% | KM12 colon 97.1%

O=C(NCCCNc1cc(-c2cn(-c3ccccc3)nc2-c2cccc(O)c2)ccn1)Nc1ccc(F)cc1
active: MDA-MB-435 melanoma -39.5% | HCC-2998 colon -60.3% | KM12 colon 2.62%
inactive: T-47D breast 11.3% | BT-549 breast 22% | SW-620 colon 13.5% | MCF7 breast 10.8% | HCT-116 colon 10.4%

CS(=O)(=O)c1ccc(-c2nn(-c3ccccc3)cc2/C=C/C(=O)c2ccc(Br)cc2)cc1
inactive: T-47D breast 87.8% | BT-549 breast 105% | MDA-MB-435 melanoma 95.3% | SW-620 colon 86.9% | MCF7 breast 50.2% | HCT-116 colon 73.2% | HCC-2998 colon 105% | KM12 colon 80%

CC(C)=CCC[C@](C)(O)[C@H]1CC[C@]2(C)[C@@H]1CC[C@@H]1[C@@]3(C)CCC(NC(=O)c4ccccc4C(=O)O)C(C)(C)[C@@H]3CC[C@]12C (stereo partly drawn)
inactive: T-47D breast 79.4% | BT-549 breast 113% | MDA-MB-435 melanoma 51.2% | SW-620 colon 91% | MCF7 breast 73% | HCT-116 colon 86.9% | HCC-2998 colon 96.5% | KM12 colon 87.9%

C#C[C@]1(O)CC[C@H]2[C@@H]3CC=C4c5sc(Nc6ccc(OC)nc6)nc5CC[C@]4(C)[C@H]3CC[C@@]21C
inactive: T-47D breast 21.2% | BT-549 breast 33.3% | MDA-MB-435 melanoma 48.1% | HCC-2998 colon 65.5% | KM12 colon 19.6%
active: SW-620 colon -20.8% | MCF7 breast 4.25% | HCT-116 colon -48.6%

O=C1/C(=C/c2ccc([N+](=O)[O-])cc2)SC(=Nc2ccccc2)N1Nc1ccccc1
inactive: T-47D breast 56.2% | BT-549 breast 95.6% | MDA-MB-435 melanoma 71.1% | SW-620 colon 43.2% | MCF7 breast 44.1% | HCT-116 colon 26.9% | HCC-2998 colon 85.3% | KM12 colon 77.5%

O=C(NCCCNc1cc(-c2cn(-c3ccccc3)nc2-c2cccc(O)c2)ccn1)Nc1cccc(C(F)(F)F)c1
active: HCC-2998 colon -34.7%
inactive: T-47D breast 39.2% | BT-549 breast 68.8% | MDA-MB-435 melanoma 31.7% | SW-620 colon 12.4% | MCF7 breast 23.7% | HCT-116 colon 23.1% | KM12 colon 10.7%

CCCCCCNC(=O)Oc1ccc(/C(=C(\C)c2ccc(Cl)cc2)c2ccc(OCCN(C)C)cc2)cc1
inactive: T-47D breast 54.8% | BT-549 breast 77.4% | MDA-MB-435 melanoma 85.3% | SW-620 colon 21.3% | MCF7 breast 10.8% | HCT-116 colon 18.7% | HCC-2998 colon 71.4% | KM12 colon 83.1%

COc1cc(/C=C/C(=O)c2ccc(NC(=O)COc3cccc4cccnc34)cc2)cc(OC)c1OC
inactive: T-47D breast 90.2% | BT-549 breast 81.7% | MDA-MB-435 melanoma 88.3% | SW-620 colon 69.8% | MCF7 breast 20.6% | HCT-116 colon 23.9% | HCC-2998 colon 112% | KM12 colon 85.8%

O=C(O)c1ccc(-n2cc(CNc3ccc(F)cc3)c(-c3ccc(C(F)(F)F)cc3)n2)cc1
inactive: T-47D breast 78.2% | BT-549 breast 103% | MDA-MB-435 melanoma 80.9% | SW-620 colon 98.6% | MCF7 breast 67.8% | HCT-116 colon 83.3% | HCC-2998 colon 102% | KM12 colon 78.7%

C#CCOc1ccc(C(Nc2cc(Cl)ccc2Cl)c2nnnn2C2CCCCC2)cc1 (stereo not drawn)
inactive: T-47D breast 67.5% | BT-549 breast 93.6% | MDA-MB-435 melanoma 102% | SW-620 colon 91.8% | MCF7 breast 73.4% | HCT-116 colon 56.3% | HCC-2998 colon 90.1% | KM12 colon 92%

CN(c1ccc(F)cc1)S(=O)(=O)c1ccc(-c2cnc(C3CC3)o2)cc1
inactive: T-47D breast 54.1% | BT-549 breast 46.2% | SW-620 colon 32.9% | MCF7 breast 23.7% | HCT-116 colon 18.7% | HCC-2998 colon 22.3% | KM12 colon 18.5%
active: MDA-MB-435 melanoma -26.2%

Reference: PubChem BioAssay (NCI)
